This is a sample that favours compounds with a hit; in the whole collection about 5.2% have one here.
esBAF inh – blocks esBAF chromatin remodeling in mouse ES cells; 350,000 tested, 2% active; AID 602393; reporter increase, % at 12.5 µM; Bmi1-luciferase knock-in reporter, 24 h; 100% = twice the neutral-well signal; in the data active = activation above about 40%;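 note: 0% = median of the plate's neutral control wells and 100% = double that signal; a rise in the Bmi1 reporter signal indicates esBAF inhibition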
SKN-1 block – C. elegans SKN-1 inhibition; inhibition, % at 21.8 µM; C. elegans VP596 Pgst-4::GFP/RFP ratio, acrylamide-induced, 24 h; AID 624304; 360,000 tested, 0.49% active;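 active = interference check ratio from 0.5 to 1.5 plus GFP to RFP signal ratio inhibition reaching or exceeding a fixed threshold, cut at about 30% in these data, passing the limit was not always enough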
SMARCA2 act – increases SMARCA2 function in MMTV reporter cells; MG213 cells, MMTV-luciferase reporter, dexamethasone, overnight; activation, % at 9.1 µM; 370,000 tested, 1% active; AID 652017; in the data active = activation above about 7.8%;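 note: 0% = vehicle wells and 100% = reference activator wells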
NadD inh – blocks S. aureus nicotinate mononucleotide adenylyltransferase | 360,000 tested, 0.78% active | purified NadD enzyme, colorimetric absorbance read-out | inhibition, % at 20 µM; in the data active = inhibition above about 26%
NR3A LBD binder – NR3A (human) ligand-binding domain modulation; NR3A LBD differential scanning fluorimetry, Tm shift; 0% = protein alone, 100% = glycine-bound protein; Tm shift relative to glycine control, % at 25 µM; 340,000 tested, 2.5% active; AID 1259313;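 active = melting temperature shift of at least 10% of the positive control shift, at one fixed dose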
Vif imaging – HIV Vif inhibition; HEK293T cells, Vif self-association by quenched fluorescence, imaging, 24 h; inhibition, % at 7.49 µM; 340,000 tested, 0.35% active; in the data active = inhibition above about 50%, passing the limit was not always enough
NadD conf – NadD (S. aureus) inhibition, single concentration confirmation. inhibition, % at 20 µM. AID 624309. purified S. aureus NadD, colorimetric enzyme assay. shares compounds with NadD inh. 2,000 tested, 13% active; in the data active = inhibition mostly above about 42%, no sharp cut-off; inactive = mostly below about 42%
* marks the source's active call; other numbers are inactive results; i = inactive; / = not tested or not shown.

SMILES | esBAF inh | SKN-1 block | SMARCA2 act | NadD inh | NR3A LBD binder | Vif imaging | NadD conf
CCOC(=O)C1CCN(c2c(NCCCN(CC)c3ccccc3)c(=O)c2=O)CC1 | -7 | 1 | -1 | 3 | -2 | -7 | /
C[C@H](CO)N1C[C@H](C)[C@@H](CN(C)CC2CCCC2)OCc2cnnn2CCCC1=O | -6 | / | / | / | / | / | /
CC(=O)c1sc(NC(=O)c2cccc(C)c2)nc1C | / | 15 | 7 | -3 | -1 | -12 | /
Cn1c2ccccc2c2cc(/C=N/NC(=O)c3cc(O)ccc3O)ccc21 | 2 | 10 | -4 | 49* | 26* | 5 | 52*
CO[C@H]1CN(C)C(=O)c2cc(NS(=O)(=O)c3cn(C)cn3)ccc2OC[C@H](C)N(Cc2cccc(F)c2)C[C@@H]1C | 6 | / | / | / | / | / | /
Cc1c([N+](=O)[O-])cc(S(=O)(=O)Nc2ccc(-c3ccc(N4CCCC4)nn3)cc2)cc1[N+](=O)[O-] | 23 | -5 | 0 | 57* | 3 | -1 | 20
C[C@H](O)C#Cc1ccc2c(c1)O[C@@H](CN(C)Cc1ccccn1)[C@@H](C)CN([C@@H](C)CO)S2(=O)=O | 1 | / | / | / | / | / | /
Cn1cccc1/C=N\NC(=O)C1COc2ccc(C(C)(C)C)cc2O1 (stereo unspecified) | 17 | -2 | -3 | -2 | -9 | -11 | /
Cc1cccc(S(=O)(=O)N2CCCCN3[C@H](CO)[C@H](c4ccc(C#C[C@@H](C)O)cc4)[C@@H]3C2)c1 | -1 | / | / | / | / | / | /
Cc1ccc(-c2cccc(C3CC=CC4C3C(=O)N(Cc3ccccc3)C4c3ccc4ccccc4c3)c2)cc1 (stereo unspecified) | -2 | -6 | 1 | 34* | 0 | -3 | 4
COc1ccc(C2CC(c3cccs3)=NN2C(=O)CSc2nc(=O)n3ccc(C)cc3n2)cc1 (stereo unspecified) | 26 | -5 | 1 | 46* | 2 | / | 44
Cc1c(NC(=O)c2cccc(-c3cc4ccccc4oc3=O)c2)cccc1-c1nc2ncccc2o1 | / | 12 | 0 | 48* | 2 | -3 | 4
Cc1ccc(Nc2nc(-c3sc(NC(=O)c4ccco4)nc3C)cs2)cc1 | 12 | 6 | 1 | 33* | 1 | -9 | 41
COc1ccc(C(=O)Nc2ccc(N3CCCC3)cc2)cc1 | 6 | 28 | 1 | 40* | -1 | 23 | 0
CO[C@@H]1CN(C)C(=O)c2cc(NS(C)(=O)=O)ccc2OC[C@H](C)N(Cc2ccccn2)C[C@@H]1C | -5 | / | / | / | / | / | /
COc1ccccc1C(=O)NCC(=O)NCc1cc(=O)n(C)c(=O)n1C | -3 | 12 | -2 | 62* | -2 | -1 | -3
COCC(=O)N1CCCC(N(C)CCc2ccc(OC)c(OC)c2)C1 (stereo unspecified) | 5 | 10 | -1 | 2 | 1 | 4 | /
COc1ccc(OC[C@@H](O)CNC(=O)c2cccc3c2C(=O)c2ccc(-c4ccc(F)cc4OCc4ccccc4)cc2S3(=O)=O)cc1 | 2 | 1 | / | 35* | -1 | -1 | 25
Cc1ccc(C(=O)Nc2ccc(N3CCCC3)cc2)c(C)c1 | / | 11 | 3 | 32* | -7 | -3 | 4
Cc1cc2cc(C(c3nnnn3Cc3ccco3)N3CCc4ccccc43)c(=O)[nH]c2cc1C (stereo unspecified) | / | -18 | -2 | 32* | -6 | 4 | 26
C[C@H](O)C#Cc1ccc2c(c1)O[C@@H](CN(C)C(=O)c1ccccc1)[C@H](C)CN([C@H](C)CO)S2(=O)=O | 0 | / | / | / | / | / | /
COc1ccc(COc2cc(-c3cccc(OC)c3)nc3ccc(NC(=O)c4ccccc4)cc23)cc1 | -3 | 5 | 1 | 32* | 0 | 2 | 9
O=C1Nc2ccccc2N(C(=O)c2ccc(-c3ccccc3)cc2)C1c1nc2ccccc2[nH]1 (stereo unspecified) | / | 16 | 2 | 31* | / | / | 20
Cc1ccnc(NS(=O)(=O)c2ccc(N3C(=O)c4c(Cl)c(Cl)c(Cl)c(Cl)c4C3=O)cc2)n1 | / | 3 | -3 | 34* | 28* | -3 | 6
O=C(NC(=S)Nc1cccnc1Cl)c1ccc(F)cc1 | 38 | 13 | 3 | 12 | 2 | -3 | /

Screens deposited in PubChem by several laboratories.
